# FMDV antiviral = antivirals against foot and mouth disease virus | FMDV antiviral cell-based qHTS | Potency, µM (highest dose often 57.9 µM), for the others: at the top dose activity change, negative = inhibition, most hits filed as inhibitors | 1.2% of 410,000 active; calls by dose curve; tested in HEK293T cells; further: read-out not given here; potency means the concentration at half of the fitted maximal effect; nearly all actives have a fitted effect of over 45% in size
# LASV entry inh = blocks Lassa virus binding to or entry into cells | 1.2% of 300,000 active | Lassa virus pseudotype entry inhibition, cell reporter | AID 540256 | Potency, µM (highest dose often 37.9 µM), inactives show at the top dose activity change, negative = inhibition, most hits filed as inhibitors; calls by dose curve; tested in HEK293 cells; further: potency means the concentration at half of the fitted maximal effect; nearly all actives have a fitted effect of over 50% in size
# Marburg entry inh = inhibitors of Marburg virus binding or cell entry. 1.8% of 300,000 active. Potency, µM (doses to about 37.8 µM), inactives show at the highest dose activity change, negative = inhibition, actives largely listed as inhibitors. Marburg virus pseudotyped entry inhibition, cell reporter; calls by dose curve; tested in HEK293 cells; further: potency means the concentration at half of the fitted maximal effect
# VACV Venus inh = inhibitors of vaccinia virus (Venus reporter) | Potency, µM (top dose mostly 36.5 µM), without a hit: at the highest dose activity change, negative = inhibition, actives largely listed as inhibitors | 0.46% of 330,000 active | Vaccinia virus Venus reporter expression, fluorescence; calls by dose curve; tested in A549 cells; further: potency means the concentration at half of the fitted maximal effect; nearly all actives have a fitted effect of over 30% in size
# Vaccinia mCherry = inhibitors of vaccinia virus infection (mCherry reporter signal); Vaccinia virus mCherry reporter infection, fluorescence; Potency, µM (titrated, usually from 36.5 µM), inactives show at the highest dose activity change, negative = inhibition, most hits filed as inhibitors; 0.63% of 310,000 active; calls by dose curve; tested in A549 cells; further: potency means the concentration at half of the fitted maximal effect; nearly all actives have a fitted effect of over 35% in size
# HCMV antiviral = inhibitors of human cytomegalovirus. HFF cells, HCMV-luciferase reporter, 72 h; stronger effect = lower value. activity change, negative = inhibition, % at 57.5 µM. 4.5% of 410,000 active; in the data active means activity change below about -60%; inconclusive means no clear call, values can overlap the other calls; inactive means above about -39%
#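 Luciferase read-out from HCMV-luciferase-infected HFFs (MOI 1 PFU/cell) 72 h post infection at 37C; compounds added after 16 h cell attachment; activity normalized between buffer-only basal and Salinomycin (10uM) inhibitor controls.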
# * = called active by the depositor; i = inactive; ? = inconclusive; . = no result shown; ! = not active in a repeat; [ ] = another dose, or the depositor's remark. An excerpt weighted towards active compounds, which were near 6.5% of everything screened. On the % scale 0 is the no-effect control and ±100 the full control effect.
SMILES,FMDV antiviral,LASV entry inh,Marburg entry inh,VACV Venus inh,Vaccinia mCherry,HCMV antiviral
Cc1ccc(Oc2nc3c(c(=O)n(Cc4ccccc4Cl)c(=O)n3C)n2C)cc1C,-15%,17%[46.1 µM],0%[46.1 µM],?,?,11
COc1cccc(C(=O)Nc2cccc(-c3nnc(-c4ccco4)o3)c2)c1,14µM*,?,?,?,?,?
COc1ccccc1C1=NNC(=Nc2cccc(S(=O)(=O)N(C)C)c2)SC1,?,?,7.1µM*,-13%,?,-80*
CCOC(=O)Cc1c(C)nc2c(-c3ccc(OC)c(OC)c3)c(C)nn2c1C,?,?,-24%[46.1 µM],-10%,-17%,-23
COc1ccc(C(=O)N(Cc2cc3cccc(C)c3nc2N(C)C)CC2CCCO2)cc1 (centres undefined),-3%,.,.,11%,-11%,.
CC1(CN2CCC(n3c(=O)[nH]c4ccccc43)CC2)OCc2ccccc2-n2cccc21 (centres undefined),-27%,.,.,.,.,.
O=C(Nc1ccc(NC(=O)C2CC2)cc1)c1cccs1,16%,-14%[46.1 µM],?,-4%,-13%,-77*
Cc1ccc2c(c1)NC(=O)C(CC(=O)NC1CCCCC1C)O2 (centres undefined),-19%,-8%,1%,8%,-5%,-8
O=C(Nc1ccc(Nc2cccnc2)cc1)c1c[nH]c2ccccc12,.,.,.,.,.,-27
Cc1ccc2occ(CC(=O)N3CCN(c4cccc(Cl)c4)CC3)c2c1,-22%,-15%[46.1 µM],28%[46.1 µM],-10%,i,-71*
Cc1ccc(C)n1C1C(=O)N(Cc2ccc(C(F)(F)F)cc2)c2ccc(Cl)cc21 (centres undefined),.,.,.,.,.,-4
COc1ccc(C(=O)/C=C/C(=O)N(Cc2ccccc2)C(C(=O)NC2CCCCC2)c2ccncc2)c(O)c1 (centres undefined),-12%,?,?,-22%,i,?
CN1CC2(Cc3c1ccc1ccccc31)C(=O)OC(C)(C)OC2=O,?,?,?,6.3µM*,4µM*,58
Cc1ccc(-c2csc3ncnc(Sc4nnc(CN5CCCCCC5=O)o4)c23)cc1,14µM*,?,?,.,.,-70*
CCn1nc(C(=O)O)c(=O)c2c1CC1=C(C2)OCO1,.,.,5%,.,.,.
COc1ccc(NC(=S)N2CCCN(Cc3cccc(Cl)c3)C2)cc1,-8%,?,?,9%,-23%,0
CNC(=O)c1ccc2nc(-c3ccco3)c(-c3ccco3)nc2c1,.,.,.,12%,-10%,.
COc1ccc(C(=O)N/N=C/c2cc(Br)ccc2O)cc1OC,-13%,2.5µM*,8.9µM*,-19%,18µM*,-97*
CCOC(=O)N1CCN(C(=O)COc2cccc3c2CCN(Cc2ccc(F)cc2)C3=O)CC1,14µM*,-12%,?,-24%,?,-67*
CC(=O)N(C(C)=O)c1ncc2c([nH]c3ccccc32)c1C#N,-2%,-14%,?,?,11µM*,-77*
COc1cc(OC)c(NC(=O)CSc2nccn2C)cc1Cl,-19%,-3%[46.1 µM],-7%[46.1 µM],-1%,-3%,10
O=C(O)CSc1nnc(-c2ccc3c(c2)OCO3)o1,-16%,-17%,-8%,-9%,i,36
O=C(Nc1ccc(S(=O)(=O)N2CCCCC2c2cccnc2)cc1)c1ccc(Br)cc1 (centres undefined),?,?,.,-27%,?,-98*
CCc1ccc2[nH]c3nc(SCCN4CCOCC4)nnc3c2c1,?,.,.,.,.,-91*
c1ccc(N2CCN(c3nc4cc5c(cc4s3)OCO5)CC2)cc1,7%,5%,-22%,-20%,i,-20
SMILES,FMDV antiviral,LASV entry inh,Marburg entry inh,VACV Venus inh,Vaccinia mCherry,HCMV antiviral
CC1CCN(C(=O)C2CCN(S(=O)(=O)c3cc(Cl)ccc3Cl)CC2)CC1,-19%,?,-9%[46.1 µM],-4%,2%,-87*
COc1ccc(Nc2ncnc3c2cnn3-c2ccccc2)cc1OC,10%,6%,-11%,?,-13%,?
Cc1csc2ncnc(N3CCN(C(=S)Nc4ccc(F)cc4F)CC3)c12,?,?,?,?,?,-77*
COc1ccc(OC)c(S(=O)(=O)N2CCC(C(=O)Nc3cc(C)ccc3C)CC2)c1,.,?,?,-13%,-14%,-93*
CC(C)(C)NC(=O)c1cc(Cl)ccc1[N+](=O)[O-],-20%,-1%,-1%,-9%,-2%,-10
CCN(CC)CCN(C(=O)c1cc2ccccc2cc1OC)c1nc2ccc(OC)cc2s1,-19%,.,.,.,.,-26
O=C1c2[nH]nc(-c3ccccc3O)c2C(c2cccc(Cl)c2)N1Cc1ccco1 (centres undefined),?,?,13µM*,.,.,14
COCC(=O)N1CCC(Oc2ccc(C(=O)N(C)CCCC3CCCC3)cc2)CC1,?,.,.,.,.,-67*
O=C(N/N=C\c1c(O)ccc2ccccc12)c1ccc(S(=O)(=O)N2CCCCC2)cc1,-12%,?,1.3µM*,0%,-9%,-103*
OC[C@@H]1CN(Cc2ccc(-c3ccccc3)cc2)C[C@H](n2cnc3c(NC4CCC4)ncnc32)O1,18µM*,.,.,-23%,-21%,-88*
CC(C)C(NS(C)(=O)=O)c1nnc2n1CCN(Cc1cccc3ncccc13)CC2 (centres undefined),-8%,.,.,-3%,0%,.
Cc1ccc(/C=C2/CCc3c([nH]c4ccccc34)C2=O)cc1,29%,?,?,-11%,i,19
COc1ccccc1NC(=O)c1ccc(CN(c2cc(Cl)ccc2C)S(=O)(=O)c2ccccc2)cc1,-16%,5%,?,-3%,.,-20
O=C(CSc1c2c(nc3ccc(Cl)cc13)CCCC2)N1CCCCC1,?,-16%[46.1 µM],6%[46.1 µM],-10%,-4%,1
CCOc1cccc(-c2c(C(=O)N/N=C(\C)c3ccccn3)nnn2-c2nonc2N)c1,-9%,.,.,.,.,-69*
CCCCCn1c(-c2ccco2)nc2nc3ccccc3nc21,-38%,-18%,11µM*,-3%,.,-6
C/C(=N\N1CCN(C2c3ccccc3-c3ccccc32)CC1)c1ccncc1,13µM*,15%,8%,-11%,.,-35
Cc1sc2nc(CN3CCOCC3)[nH]c(=O)c2c1-c1ccccc1,-15%,-3%,?,-8%,-1%,-28
CCCN(C(=O)Cn1ncc2c1-c1ccccc1OC2)c1cccc(C)c1,0%,.,-2%[46.1 µM],-20%,-16%,5
CC(=O)Nc1ccc(N2C(C(C)=O)=NN(c3ccccc3)C2c2cccs2)cc1 (centres undefined),-10%,?,?,.,.,5
COc1ccc(CNC(=O)c2ccc(-c3ccccc3)cc2)cc1,57%,?,2%,-8%,-15%[1.46 µM],60
Cc1ccc(-c2c[n+](CC(=O)Nc3ccc(C)cc3C)c3n2CCC3)cc1,-7%,-18%,-1%[46.1 µM],-7%[7.34 µM],i[7.34 µM],-71*
Cc1cn2cc(CNC(=O)CN3Cc4ccccc4OC(c4ccccc4F)C3)nc2s1 (centres undefined),4%,.,.,-16%,-25%,.
O=C(/C=C/c1ccccc1)c1ccc2c(c1)OCO2,0%,.,.,.,.,73
COc1ccc(NC(=O)Cn2c(=O)n(-c3ccc(C)cc3)c(=O)c3c2cnn3C)cc1,-24%,-9%[46.1 µM],?,-9%,-7%,28
